Measurements reported in PubChem BioAssay AID651640 (Broad Institute, 2012).
The campaign covered roughly 350,000 compounds. About 6,000 (1.7%) were called active. Not shown: some 5% with an inconclusive outcome. No stated cut-off is given here; in the data, active means CPE inhibition above about 20% (passing the limit was not always enough); inconclusive means no clear call, values can overlap the other calls; tested in BHK-21 cells. What follows is part of a selection rich in actives, with near analogues and random picks from the rest.

Assay: protection of cells from dengue 2 killing – plate reader, single concentration, primary screen (AID 651640);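 further: 0% = median of neutral control wells and 100% = median of positive control wells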
Details: DENV2-infected cells, cytopathic effect rescue, at 9.99 µM, hits give high values

Structure (SMILES)	CPE inhibition
COC(=O)C1=C(c2ccc(F)cc2OCc2ccccc2)C[C@@H]2CC[C@H]1N2C(=O)NCc1ccc(Cl)cc1	91% (active)
c1cc2c(cc1C1OCC3C(c4ccc5c(c4)OCO5)OCC13)OCO2 (stereo not given)	62% (active)
O=C(Cc1ccncc1)N1CCCCN2[C@@H](CO)[C@H](c3ccc(-c4ccncc4)cc3)[C@@H]2C1	8.4% (inactive)
COC(=O)C1=C(c2ccc(F)cc2OCc2ccccc2)C[C@@H]2CC[C@H]1N2C(=O)NCc1ccc(C(C)(C)C)cc1	-10.5% (inactive)
O=C(c1ccccc1)C(O)(CN1CCCCC1)c1ccccc1 (stereo not given)	9.29% (inactive)
O=S(=O)(c1ccccc1)N1CCC2CCNC2C1 (stereo not given)	-0.751% (inactive)
CCOC(=O)[C@]12Cc3cc(OC)ccc3[C@H]1N(C(C)C)C(=O)c1ccccc12	28.6% (active)
Clc1ccc([C@@H]2CC3CCC2N3)cn1 (stereo not given in full)	2.65% (inactive)
C/C=C/c1ccc(C2[C@@H]3CN(Cc4cncnc4)C[C@H]2N3)cc1 (stereo not given in full)	3.65% (inactive)
CC(=O)NCC1=C(c2ccc3ccccc3c2)C[C@@H]2CC[C@H]1N2Cc1ccco1	-2.04% (inactive)
C[C@]12CCCCC1=CC(=O)C1C2CC[C@@]2(C)C1C[C@@H](F)[C@@H]2O (stereo not given in full)	-4.28% (inactive)
CCOC(=O)[C@]12Cc3ccccc3[C@H]1N(C1CCCCC1)C(=O)c1cc(OC)ccc12	12.6% (inactive)
Cc1ccnc(-n2c(C)cc(/C=C3\C(=O)NC(=S)N(C)C3=O)c2C)c1	47.7% (active)
Cc1ccc(-n2c(C)cc(/C=C3\C(=O)NC(=O)N(C)C3=O)c2C)cc1C	-7.68% (inactive)
COc1ccc(-c2ccc([C@H]3[C@H](CO)N4CCCCN(C(=O)Cc5ccncc5)C[C@@H]34)cc2)cc1	40.9% (active)
COc1cc(OC)cc(C(=O)NCCN2CCC3(CC2)C(=O)NCN3c2ccccc2)c1	5.39% (inactive)
O=C(NCC1=C(c2ccc3ccccc3c2)C[C@@H]2CC[C@H]1N2Cc1ccco1)c1cccs1	0.357% (inactive)
COC(=O)C1=C(c2ccc(F)cc2OCc2ccccc2)C[C@@H]2CC[C@H]1N2C(=O)NCc1ccc2[nH]ccc2c1	5.56% (inactive)

Structure (SMILES)	CPE inhibition
c1cc2c(cc1[C@H]1OC[C@H]3[C@@H]1CO[C@@H]3c1ccc3c(c1)OCO3)OCO2	-8.32% (inactive)
O=C(O)[C@H]1[C@H](CO)[C@H]2Cn3c(ccc(-c4ccccc4)c3=O)[C@@H]1N2S(=O)(=O)c1ccccc1F	0.732% (inactive)
Cc1cc(/C=C2/C(=O)NC(=O)N(Cc3ccco3)C2=O)c(C)n1-c1ccc(C(=O)O)cc1	-3.34% (inactive)
COc1cccc(-c2ccc([C@H]3[C@H]4CN(C(=O)Cc5ccncc5)CCCCN4[C@H]3CO)cc2)c1	9.07% (inactive)
COc1ccc(C2C=C(C)Oc3c2c(=O)oc2ccccc32)cc1OC (stereo not given)	-10.4% (inactive)
C/C=C/c1ccc(C2[C@@H]3CN(S(C)(=O)=O)C[C@H]2N3)cc1 (stereo not given in full)	62.5% (active)
CC(C)CN1Cc2cc(N3CCCCC3)ccc2-n2nncc2C1	-1.07% (inactive)
O=C(NC(=S)N1C[C@H]2C[C@H](C1)c1cccc(=O)n1C2)c1ccc(F)cc1	-11.6% (inactive)
C[C@]12CCC3C(CC[C@H]4[C@H](O)[C@H](O)CC[C@]34C)C1CCC2=O (stereo not given in full)	-1.57% (inactive)
O=C(NC1CCCCC1)N1Cc2cc(N3CCCCC3)ccc2-n2nncc2C1	18.7% (inactive)
O=C1/C(=C\c2ccc3c(c2)OCO3)N2CCC1CC2	-2.2% (inactive)
COc1ccccc1NC(=O)N1C[C@@H]2C[C@@H](C1)c1cccc(=O)n1C2	7.15% (inactive)
CS(=O)(=O)N1CCC2CCNC2C1 (stereo not given)	-6.24% (inactive)
O=C(CCC(=O)N1C[C@H]2C[C@@H](C1)c1cccc(=O)n1C2)NCc1ccccc1C(F)(F)F	25.4% (active)
COc1cccc(-c2ccc3n(c2=O)C[C@H]2[C@H](CO)[C@@H](C(=O)O)[C@@H]3N2C(=O)c2cnccn2)c1	0.125% (inactive)
COc1ccc(C#Cc2ccc([C@H]3[C@H](CO)N4CCCCN(C(=O)Cc5ccccc5)C[C@@H]34)cc2)cc1	-26.2% (inactive)
COc1ccc2c(c1)NP(=S)(c1ccccc1)N2 (stereo not given)	1.27% (inactive)
